Experimental data from PubChem BioAssay (NCATS).
Results filed as inconclusive are left out. Active and inactive are the calls of the source. Calls follow the shape of the dose curve; as a rule, active = well fitted cell-killing curve with a large enough effect; inconclusive = small, poorly fitted or top-dose-only effect, or effect the other way; inactive = flat fitted curve, though single readings scatter.

Tests used:
Test in all cases: Primary qHTS to identify gynecologic anti-cancer compounds using libraries of approved drugs and bioactive compounds (AID 1345084); also: nearly all actives have a fitted effect of over 55% in size
Conditions in all cases: Gynecologic cancer cell panel viability, ATPlite luminescence, 48 h; series mostly up to 57.5 µM
[1] = system: JEG-3
Procedure, shortened: (§1)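 Cells, 1,000 per well, plated 16 h, then exposed 48 h at 37 C to compounds. Viability by ATPlite luminescence after 15 min at room temperature.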

[2] = system: OV90
Procedure, shortened: as §1

[3] = system: PA-1
Procedure, shortened: as §1

[4] = system: SKOV3
Procedure, shortened: as §1

[5] = system: Tov-21-G
Procedure, shortened: as §1

[6] = system: Tov112D
Procedure, shortened: as §1
% is scaled to controls: 0 for no effect and ±100 for the full control effect.

C[C@H]1C[C@H]2[C@@H]3CCC4=CC(=O)C=C[C@]4(C)[C@@]3(F)[C@@H](O)C[C@]2(C)[C@@]1(O)C(=O)COP(=O)(O)O
inactive: Potency [1] | Potency [2] | Potency [3] | Potency [4] | Potency [5] | Potency [6]

C1CCN2CC3C[C@@H](CN4CCCC[C@@H]34)[C@H]2C1
inactive: Potency [1] | Potency [2] | Potency [3] | Potency [4] | Potency [5] | Potency [6]

C[C@@H]1C(=O)O[C@H]2CC34[C@H]5C[C@@H](C(C)(C)C)C36[C@@H](OC(=O)[C@@H]6O)OC4(C(=O)O5)[C@]21O (stereo partly drawn)
inactive: Potency [1] | Potency [2] | Potency [3] | Potency [4] | Potency [5] | Potency [6]

CC(=O)c1c(O)cc2cccc3c2c1CC(C)(O)O3 (stereo not drawn)
inactive: Potency [1] | Potency [2] | Potency [3] | Potency [4] | Potency [5] | Potency [6]

CC(C)C1=CC2=CCC3[C@](C)(CCC[C@@]3(C)C(=O)O)C2CC1O (stereo partly drawn)
inactive: Potency [1] | Potency [2] | Potency [3] | Potency [4] | Potency [5] | Potency [6]

O=S(=O)(Nc1ccc(C(O)(C(F)(F)F)C(F)(F)F)cc1)c1cccs1
inactive: Potency [1] | Potency [2] | Potency [3] | Potency [4] | Potency [5] | Potency [6]

C=CCc1ccc(O[C@@H]2O[C@H](CO[C@@H]3O[C@@H](C)[C@H](O)[C@@H](O)[C@H]3O)[C@@H](O)[C@H](O)[C@H]2O)cc1
inactive: Potency [1] | Potency [2] | Potency [3] | Potency [4] | Potency [5] | Potency [6]

O=C(O[C@H]1[C@@H]2C=CO[C@@H](O[C@@H]3O[C@H](CO)[C@@H](O)[C@H](O)[C@H]3O)[C@@H]2[C@@]2(CO)O[C@@H]12)c1ccc(O)c(O)c1
inactive: Potency [1] | Potency [2] | Potency [3] | Potency [4] | Potency [5] | Potency [6]

CC1=CC(=O)OC(C)(CC(C)(O)C(=O)O)C1 (stereo not drawn)
inactive: Potency [1] | Potency [2] | Potency [3] | Potency [4] | Potency [5] | Potency [6]

C=C1C(O[C@@H]2O[C@H](CO)[C@@H](O)[C@H](O)[C@@H]2O)CC2C(C)(C)C(O)CCC2(C)C1CC/C(C)=C\CO (stereo partly drawn)
inactive: Potency [1] | Potency [2] | Potency [3] | Potency [4] | Potency [5] | Potency [6]

O=C(O)c1n[nH]c2c1C[C@H]1C[C@@H]21
inactive: Potency [1] | Potency [2] | Potency [3] | Potency [4] | Potency [5] | Potency [6]

Cn1c(=O)c2nc(/C=C/c3cccc(Cl)c3)n(C)c2n(C)c1=O
inactive: Potency [1] | Potency [2] | Potency [3] | Potency [4] | Potency [5] | Potency [6]

CC1(C)CC[C@]2(C(=O)O)CC[C@]3(C)C(=CCC4[C@@]5(C)CC[C@H](O[C@@H]6O[C@H](C(=O)O)[C@@H](O)[C@H](O)[C@H]6O)C(C)(CO)C5CC[C@]43C)C2C1 (stereo partly drawn)
inactive: Potency [1] | Potency [2] | Potency [3] | Potency [4] | Potency [5] | Potency [6]

CCOc1ccc(C(Nc2ccccn2)c2ccc3ccc(C)nc3c2O)cc1C (stereo not drawn)
inactive: Potency [1] | Potency [2] | Potency [3] | Potency [4] | Potency [5] | Potency [6]

O=C(O)c1cc(O)c2cccc(O)c2c1O[C@@H]1O[C@H](CO)[C@@H](O)[C@H](O)[C@H]1O
inactive: Potency [1] | Potency [2] | Potency [3] | Potency [4] | Potency [5] | Potency [6]

C[C@]12CC[C@@H]3c4ccc(O[C@@H]5O[C@H](C(=O)O)[C@@H](O)[C@H](O)[C@H]5O)cc4CC[C@H]3[C@@H]1CCC2=O
inactive: Potency [1] | Potency [2] | Potency [3] | Potency [4] | Potency [5] | Potency [6]

CC(/C=C/C1(O)C(C)CC(O)CC1(C)C)OC1OC(CO)C(O)C(O)C1O (stereo not drawn)
inactive: Potency [1] | Potency [2] | Potency [3] | Potency [4] | Potency [5] | Potency [6]

CC1=C(C)C(=O)OC(C(C)C2C(O)CC3C4C5OC5C5(O)CC(OC6OC(CO)C(O)C(O)C6O)CC(O)C5(C)C4CCC32C)C1 (stereo not drawn)
inactive: Potency [1] | Potency [2] | Potency [3] | Potency [4] | Potency [5] | Potency [6]

CC1NC(=O)C(Cc2c[nH]c3ccccc23)NC1=O (stereo not drawn)
inactive: Potency [1] | Potency [2] | Potency [3] | Potency [4] | Potency [5] | Potency [6]

CCOc1c2c(c(OCC)c3ccccc13)C(=O)N(c1ccc(CC(=O)NS(=O)(=O)c3ccccc3)cc1)C2
inactive: Potency [1] | Potency [2] | Potency [3] | Potency [4] | Potency [5] | Potency [6]

NC(=O)c1cccc(-c2cc(O)cc(OC(=O)NC3CCCCC3)c2)c1
inactive: Potency [1] | Potency [2] | Potency [3] | Potency [4] | Potency [5] | Potency [6]

O=c1c2cccnc2n(-c2cccc([N+](=O)[O-])c2)c(=O)n1Cc1ccncc1
inactive: Potency [1] | Potency [2] | Potency [3] | Potency [4] | Potency [5] | Potency [6]

O=C(O[C@@H]1O[C@H](CO)[C@@H](O)[C@H](O)[C@H]1O)c1c(O)cc(O)cc1/C=C/c1ccccc1
inactive: Potency [1] | Potency [2] | Potency [3] | Potency [4] | Potency [5] | Potency [6]

CC(C)=CC/C=C(/C)[C@H]1CC[C@]2(C)[C@@H]1[C@H](O)CC1[C@@]3(C)CC[C@H](O)C(C)(C)[C@@H]3[C@@H](O[C@@H]3O[C@H](CO)[C@@H](O)[C@H](O)[C@H]3O[C@@H]3O[C@@H](C)[C@H](O)[C@@H](O)[C@H]3O)C[C@]12C (stereo partly drawn)
inactive: Potency [1] | Potency [2] | Potency [3] | Potency [4] | Potency [5] | Potency [6]

COC1CC(OC2CCC3(C)C(=CCC4C3CCC3(C)C(C(C)O)CCC43O)C2)OC(C)C1OC1OC(C)C(OC2OC(COC3OC(COC4OC(CO)C(O)C(O)C4O)C(O)C(O)C3O)C(O)C(O)C2O)C(OC)C1O (stereo not drawn)
inactive: activity change, negative = cytotoxicity [1] -1.13% [at 11.6 µM] | activity change, negative = cytotoxicity [2] 3.31% [at 11.6 µM] | activity change, negative = cytotoxicity [3] 5.02% [at 11.6 µM] | activity change, negative = cytotoxicity [4] 0% [at 11.6 µM] | activity change, negative = cytotoxicity [5] -5.94% [at 11.6 µM] | activity change, negative = cytotoxicity [6] -0.956% [at 11.6 µM]

C/C=C(\C)C(=O)O[C@@H](C)[C@H]1CC[C@]2(O)C3CCC4C[C@@H](OC5CC(OC)C(OC6CC(OC)C(OC7CC(OC)C(OC8OC(C)C(OC9OC(CO)C(O)C(O)C9O)C(OC)C8O)C(C)O7)C(C)O6)C(C)O5)CC[C@]4(C)C3[C@H](O)[C@@H](O)[C@]12C (stereo partly drawn)
inactive: activity change, negative = cytotoxicity [1] -1.08% [at 6.55 µM] | activity change, negative = cytotoxicity [2] 15.4% [at 6.55 µM] | activity change, negative = cytotoxicity [3] 3.34% [at 6.55 µM] | activity change, negative = cytotoxicity [4] -4.09% [at 6.55 µM] | activity change, negative = cytotoxicity [5] 13.7% [at 6.55 µM] | activity change, negative = cytotoxicity [6] 8.06% [at 6.55 µM]

C/C1=C\C[C@H](O[C@@H]2O[C@H](CO)[C@@H](O)[C@H](O)[C@H]2O)/C(C)=C/[C@H]2OC(=O)[C@H](C)[C@@H]2CC1
inactive: Potency [1] | Potency [2] | Potency [3] | Potency [4] | Potency [5] | Potency [6]

C=C/C=C/[C@@H]1OC[C@H](/C=C/C=C/C)[C@H]1O
inactive: Potency [1] | Potency [2] | Potency [3] | Potency [4] | Potency [5] | Potency [6]

CC(=O)O[C@@H]1[C@H]2[C@@H](OC(=O)c3ccccc3)[C@@H](C)C[C@]2(O)[C@H](OC(C)=O)[C@@]2(C)[C@@H]3CC(C)(C)C(=O)[C@]3(OC(C)=O)C[C@@]12C
inactive: Potency [1] | Potency [2] | Potency [3] | Potency [4] | Potency [5] | Potency [6]

CC1=C2C=C(CO)C(CO)CCC2(C)CCC1=O (stereo not drawn)
inactive: Potency [1] | Potency [2] | Potency [3] | Potency [4] | Potency [5] | Potency [6]

CC(C)(O)CNc1nc(Nc2ccnc(C(F)(F)F)c2)nc(-c2cccc(C(F)(F)F)n2)n1
inactive: Potency [1] | Potency [2] | Potency [3] | Potency [4] | Potency [5] | Potency [6]

COC(=O)C1=CO[C@@H](O[C@@H]2O[C@H](CO)[C@@H](O)[C@H](O)[C@H]2O)[C@@H]2[C@@](C)(O)[C@@H](O)C[C@]12O
inactive: Potency [1] | Potency [2] | Potency [3] | Potency [4] | Potency [5] | Potency [6]

O=C(O)[C@H]1CCCC[C@H]1C(=O)N1CCc2ccccc2[C@H]1CN1C(=O)c2ccccc2C1=O
inactive: Potency [1] | Potency [2] | Potency [3] | Potency [4] | Potency [5] | Potency [6]

CCS(=O)(=O)N1CCC([C@@H](C)n2c(C)c(C(=O)NCc3c(OC)cc(C)[nH]c3=O)c3ccccc32)CC1
inactive: Potency [1] | Potency [2] | Potency [3] | Potency [4] | Potency [5] | Potency [6]

CC1(CCC(=O)O)C(=O)C=CC23CC4CC(OC4(C)C2O)C13 (stereo not drawn)
inactive: Potency [1] | Potency [2] | Potency [3] | Potency [4] | Potency [5] | Potency [6]

CC1=CCC2C(C)(CO)CCCC2(C)C1CC12OC1C(O)C(CO)=CC2O (stereo not drawn)
inactive: Potency [1] | Potency [2] | Potency [3] | Potency [4] | Potency [5] | Potency [6]

CCOc1nc2cccc(C(=O)O)c2n1Cc1ccc(-c2ccccc2-c2noc(=O)[nH]2)cc1
inactive: Potency [1] | Potency [2] | Potency [3] | Potency [4] | Potency [5] | Potency [6]

COc1ccc([C@@H]2N[C@H](C(=O)O)Cc3c2[nH]c2ccccc32)cc1CN1CCN(c2ccccc2F)CC1
inactive: Potency [1] | Potency [2] | Potency [3] | Potency [4] | Potency [5] | Potency [6]

C=C(C)[C@@H]1CC[C@](C)(O)[C@@H](OC(=O)c2ccccc2)C1
inactive: Potency [1] | Potency [2] | Potency [3] | Potency [4] | Potency [5] | Potency [6]

C=C1CCC2(OC1)OC1CC3C4CC=C5CC(O)CC(O[C@@H]6OC[C@@H](O)[C@H](O)[C@H]6O)C5(C)C4CCC3(C)C1(O)C2C (stereo partly drawn)
inactive: Potency [1] | Potency [2] | Potency [3] | Potency [4] | Potency [5] | Potency [6]

CC(=O)N[C@H]1[C@H](O[C@H]2CC[C@@]3(C)C(CC[C@]4(C)C3CC=C3C5CC(C)(C)CC[C@]5(C(=O)O)[C@H](O[C@@H]5O[C@H](CO)[C@@H](O)[C@H](O)[C@H]5O)C[C@]34C)C2(C)C)O[C@H](CO[C@@H]2OC[C@H](O)[C@H](O)[C@H]2O[C@@H]2OC[C@@H](O)[C@H](O)[C@H]2O)[C@@H](O)[C@@H]1O (stereo partly drawn)
inactive: activity change, negative = cytotoxicity [1] -2.88% [at 11.6 µM] | activity change, negative = cytotoxicity [2] -0.313% [at 11.6 µM] | activity change, negative = cytotoxicity [3] -6.75% [at 11.6 µM] | activity change, negative = cytotoxicity [4] 13% [at 11.6 µM] | activity change, negative = cytotoxicity [5] 0.549% [at 11.6 µM] | activity change, negative = cytotoxicity [6] 6.55% [at 11.6 µM]

CCOC(=O)c1ccc(N(C)c2csc(-c3ccccc3)n2)cc1
inactive: Potency [1] | Potency [2] | Potency [3] | Potency [4] | Potency [5] | Potency [6]

OCC1OC(Oc2cc(O)c3c(c2)OC(c2ccc(O)cc2)C(O)C3)C(O)C1O (stereo not drawn)
inactive: Potency [1] | Potency [2] | Potency [3] | Potency [4] | Potency [5] | Potency [6]
